Results filed as inconclusive are left out. Where a call stands in place of a potency, no number is given. Active and inactive are the calls of the source. Calls come from the whole dose curve; as a rule, active = well fitted inhibition curve with a large enough effect; inconclusive = small, poorly fitted or top-dose-only effect; inactive = no such curve, though single readings can be large or run the other way.
Potency is the fitted concentration of half-maximal effect.

The assay can be described thus: Confirmatory qHTS for Identification of Small Molecule Inhibitors of Huntingtin Promoter Activity. Note: nearly all actives have a fitted effect of over 65% in size. Conditions: HEK293 HTT promoter firefly luciferase reporter, 24 h; series mostly up to 57.5 µM. The gist of the method: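 Plated reporter HEK293 cells (24 h) received library compounds at up to 57.5 uM final or 50 uM PTC124, incubated 24 h at 37C; firefly luciferase luminescence was then recorded with Dual-Glo reagent.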
Consider `CCN(CC)S(=O)(=O)c1ccc(NC(=O)CCc2c(C)nc3cc(-c4ccc(Cl)cc4)nn3c2C)cc1`, for which the Potency was 0.301 µM (active). As for `Cc1ccc(C)c(N2CCN(C(=O)c3nn(C)c4c3CS(=O)(=O)c3ccccc3-4)CC2)c1`, the Potency is 23.9 µM (active).

`Cc1cccc(CSc2cn(CC(=O)N3CCOCC3)c3ccccc23)c1`: the Potency entry was “inactive”. Under `O=C(C=Cc1ccc(CN(CCO)CCc2c[nH]c3ccccc23)cc1)NO` stands “inactive”; under `CC(C)[C@H](C(=O)Nc1ccc(C(=O)NO)cc1)c1ccccc1`, “inactive”.

Regarding `O=C(CCCCCCC(=O)Nc1ccccc1)NO`, the Potency result is “inactive”. For `Cc1ccc(C)c(N2CCN(C(=O)C3CCN(c4nc(-c5ccc(C(C)C)cc5)no4)CC3)CC2)c1` the value was 0.239 µM (active). For `CCCN(c1ccccc1CC)S(=O)(=O)c1ccc2c(c1)CC(C)N2C(=O)C1CC1` (stereo not drawn) the value was 13.5 µM (active).

For `CC(C)c1nc2ccc(C(=O)NCCCN3CCN(c4cccc(Cl)c4)CC3)cc2o1`, the Potency entry is “inactive”.

On to `CCN(C(=O)CSc1nc(-c2ccccc2)no1)c1cccc(C)c1`, for which the Potency result was “inactive”. For `COc1ccccc1N=c1scc(-c2ccc(S(=O)(=O)N3CCCC3)cc2)n1C` the value was 4.78 µM (active); for `COc1ccc(C2C=C(c3ccc(Br)cc3)Nc3nnnn32)c(OC)c1` (stereo not drawn), “inactive”; for `COc1ccc(S(=O)(=O)Nc2cc3c(cc2NCc2ccccc2)n(C)c(=O)n3C)cc1OC`, “inactive”. Under `C#C[C@]1(O)CC[C@H]2[C@H]3CCc4cc(OC)ccc4[C@H]3CC[C@@]21C` stands “inactive”. Under `Cc1ccc(CN(C(=O)c2ccc(OCC(C)C)cc2)c2ccccn2)o1` stands “inactive”. Turning to `Cc1ccc(CN2CCSc3ccc(C(=O)NCC(C)c4ccccc4)cc32)cc1` (stereo not drawn), the Potency result is “inactive”. For `Cc1ccc(C(=O)Nc2ccc(F)cc2)cc1S(=O)(=O)N1CCCCCC1` the value was “inactive”; for `CCc1ccc2c(c1)-c1ccccc1S(=O)(=O)N2CC(=O)N1CCCCC1`, “inactive”. Under `CCN(CCCNC(=O)CSc1cc(=O)n(CC)c2ccccc12)c1ccccc1` stands “inactive”; under `N#CC[C@H](C1CCCC1)n1cc(-c2ncnc3[nH]ccc23)cn1`, “inactive”; under `COc1cc(OC)c(OC)cc1/C=C/c1nc2cc3ccccc3cc2c(=O)n1-c1ccc(F)c(Cl)c1`, “inactive”. Take `O=C(C=Cc1cccc(S(=O)(=O)Nc2ccccc2)c1)NO`: the Potency result is “inactive”. For `O=C(NCc1cccc(Cl)c1)C1CCCN(c2nn3cc(-c4ccc(F)cc4)nc3s2)C1` (stereo not drawn) the value was 12 µM (active).
